Assay results from paper PMC4336329 (PLoS ONE, 2015).
About 14,000 (4.5%) of roughly 310,000 compounds showed an effect of 50% or more. Effects have a minus sign here. For the sample, strong results were picked, then their nearest neighbours and some compounds at random.

Molecular target: human ether-à-go-go-related gene (hERG) potassium channel (human, UniProt Q12809)
Test: primary screen, population patch clamp on CHO cells stably expressing hERG; higher = less effect of the substance
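Further: peak tail current of the secondary pulse compared with the same well before compound.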

human ether-à-go-go-related gene (hERG) potassium channel, sequence (Q12809 whole entry, looked up): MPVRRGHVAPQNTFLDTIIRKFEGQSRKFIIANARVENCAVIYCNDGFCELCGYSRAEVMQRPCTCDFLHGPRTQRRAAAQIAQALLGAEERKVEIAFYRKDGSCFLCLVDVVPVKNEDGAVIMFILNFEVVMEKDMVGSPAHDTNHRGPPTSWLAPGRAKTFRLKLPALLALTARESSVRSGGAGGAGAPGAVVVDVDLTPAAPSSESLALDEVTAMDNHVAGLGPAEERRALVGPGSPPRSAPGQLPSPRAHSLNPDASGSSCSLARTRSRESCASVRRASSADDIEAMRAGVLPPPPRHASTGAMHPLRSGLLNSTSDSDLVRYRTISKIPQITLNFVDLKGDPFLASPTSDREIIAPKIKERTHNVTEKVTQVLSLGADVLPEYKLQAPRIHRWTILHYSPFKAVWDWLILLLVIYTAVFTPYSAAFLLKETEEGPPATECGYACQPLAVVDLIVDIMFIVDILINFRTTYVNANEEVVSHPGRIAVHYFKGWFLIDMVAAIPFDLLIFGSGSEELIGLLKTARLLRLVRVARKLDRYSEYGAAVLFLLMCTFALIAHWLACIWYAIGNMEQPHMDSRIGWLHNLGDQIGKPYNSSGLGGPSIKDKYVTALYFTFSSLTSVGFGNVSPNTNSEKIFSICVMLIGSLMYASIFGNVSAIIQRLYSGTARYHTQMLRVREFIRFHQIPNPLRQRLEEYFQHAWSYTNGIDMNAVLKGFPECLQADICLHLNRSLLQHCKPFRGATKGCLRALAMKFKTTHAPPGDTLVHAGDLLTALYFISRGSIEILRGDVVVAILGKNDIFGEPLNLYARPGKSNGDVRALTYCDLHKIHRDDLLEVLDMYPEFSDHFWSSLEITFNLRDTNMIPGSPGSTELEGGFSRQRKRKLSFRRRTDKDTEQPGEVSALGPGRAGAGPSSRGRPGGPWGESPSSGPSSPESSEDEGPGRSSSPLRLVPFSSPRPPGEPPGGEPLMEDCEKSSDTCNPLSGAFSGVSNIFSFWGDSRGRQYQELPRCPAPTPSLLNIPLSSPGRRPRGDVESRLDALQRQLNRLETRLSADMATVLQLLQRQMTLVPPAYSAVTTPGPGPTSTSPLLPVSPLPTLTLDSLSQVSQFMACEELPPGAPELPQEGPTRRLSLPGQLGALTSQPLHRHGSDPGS

Structure (SMILES) | hERG current change (%, negative = inhibition) at 10uM [%]
COCCCn1c(C(=O)N2CCOCC2)cc2c(=O)n3ccccc3nc21 | 2.75
O=C(O)C(=O)O.c1ccc(-c2ccccc2OCCOCCN2CCCCC2)cc1 | -44.7
CC(C)NC(=O)[C@@H]1CSC2c3ccccc3C(=O)N21 (stereo partly drawn) | 12.7
CC(=O)Nc1ccc(S(=O)(=O)/N=C2\SCCN2S(=O)(=O)c2ccc(NC(C)=O)cc2)cc1 | -5.46
NC(=O)Cc1nc2scc(-c3ccccc3)c2c(=O)[nH]1 | 37.9
COCCSc1nnc(NS(=O)(=O)c2ccc(F)cc2)s1 | 3.84
O=C(c1cc2nc(-c3ccc(F)cc3)cc(C(F)(F)F)n2n1)N1CCCCC1c1cccnc1 (stereo not drawn) | -80.2
CCCn1c(N)c(N(CCOC)C(=O)c2ccc(N(C)S(=O)(=O)c3ccc(C)cc3)cc2)c(=O)[nH]c1=O | 7.32
CCN1CCN(c2cc(C)c3cc(NC(=S)N4CCCC(C)C4)ccc3n2)CC1 (stereo not drawn) | -51.3
Cc1ccc(OCC(=O)Nc2ccc(CN3CCCCC3)cc2)c(C)c1 | -69.4
C/C(=N\Nc1nncc2ccccc12)c1ccc(OCC(=O)N(C)C)cc1 | 8.27
COc1ccc(CCNC(=O)c2ccc3c(c2)SC2=NS(=O)(=O)CCN23)cc1 | -60.4
O=C(c1cc(=O)c2ccccc2o1)N1CCN(c2cccc(Cl)c2)CC1 | -56.4
COc1cc(NC(=O)c2ccccc2)c(OC)cc1NC(=O)CN1C(=O)NC2(CCCCC2C)C1=O (stereo not drawn) | -49.8
O=C(CCC(=O)N1CCOc2ccccc21)N1CCOCC1 | -5.85
Cc1sc2nc3c4ccccc4c(NCc4ccco4)nn3c(=O)c2c1C | -56.6
O=C(NCc1cccnc1)c1ccc(Br)s1 | -16.9
COc1ccc(OCCn2cnc3ccccc32)cc1 | 0.789
CCCn1c(N)c(C(=O)COC(=O)CNC(=O)c2ccc(C)c(C)c2)c(=O)n(C)c1=O | -78.1
CCOC(=O)c1[nH]ncc1CN1CCCC(C(=O)c2ccc(C(C)(C)C)cc2)C1 (stereo not drawn) | -17.6
S=c1[nH]nc(Cc2cccs2)n1-c1ccccc1 | 16.2

Structure (SMILES) | hERG current change (%, negative = inhibition) at 10uM [%]
COc1ccc(OC)c(CN2CCN(Cc3cc(OC)c(OC)c(OC)c3)CC2)c1 | 9.45
COc1ccc(NC(=O)CSc2nnc(-c3ccccn3)n2N)cc1Cl | -2.27
Cc1ccc(-n2ncc3c2ncn2c(C)nnc32)cc1C | -10.5
Cc1ccc(N2CCN(C(=O)c3ccccc3)CC2)c(C)c1 | -18.4
O=C(Nc1ncccc1O)c1ccc2c(c1)OCO2 | 3.08
Cc1nc2c(C#N)cnn2c2c1CCN(Cc1ccccc1)N2C | -58
CC(=O)c1ccc(-n2cc(-c3ccc(C(C)(C)C)cc3)[n+]3c2SCCC3)cc1.[Br-] | -30.1
CCCCCCn1c(CN2CCCC(C)C2)nc2c1c(=O)n(C)c(=O)n2C (stereo not drawn) | -58.1
Cc1ccc(C)c2[nH]c(=O)c(CN(Cc3cccs3)C(=S)NCc3ccco3)cc12 | -33
COc1cc(NC(=O)c2csc(-c3ccncc3)n2)cc(C(=O)Nc2cccc(C(F)(F)F)c2)c1 | -48.7
CCCCCC(=O)Nc1cccc(C2=NOC3(C2)C[C@H](C(N)=O)N(C(=O)CC)C3)c1 (stereo partly drawn) | 6.18
Cn1nccc1C(=O)Nc1ccc(OC(=O)c2ccnn2C)cc1 | -6.68
CCOC(=O)N1CCN(CC(O)COc2cc(C)ccc2C(C)C)CC1.Cl (stereo not drawn) | -26.8
CC(=O)OC(C(=O)NC1CCCCC1)c1ccncc1 (stereo not drawn) | -11.7
CN1CCN(C(=O)c2cc3ccccc3oc2=O)CC1 | 6.08
O=C(CN1CCN(C(=O)C2CCCO2)CC1)Nc1ccc(Cl)c(Cl)c1 (stereo not drawn) | -22.5
CCCCn1c(N)c(N(CCC(C)C)C(=O)C2=NN(c3cc(C)ccc3C)C(=O)CC2)c(=O)[nH]c1=O | -1.89
O=[N+]([O-])c1ccc(N2CCNCC2)cc1NCc1ccco1 | -28.2
O=C1C=C(NCc2ccco2)CC(c2ccc(Cl)cc2)C1 (stereo not drawn) | -61.5
CSCCC(NS(=O)(=O)c1ccc(C)cc1)C(=O)N1CCN(C(C)=O)CC1 (stereo not drawn) | 3.56
Cc1nnc(NC(=O)C2CCCO2)s1 (stereo not drawn) | 3.17

Structure (SMILES) | hERG current change (%, negative = inhibition) at 10uM [%]
Cc1ccc(C(=O)Nc2cccc(C(=O)O)c2)cc1 | 14.4
O=C(CSc1ccccc1)Nc1cc(S(=O)(=O)N2CCOCC2)ccc1N1CCOCC1 | 14.5
O=C(c1cc(COc2cccc(C(F)(F)F)c2)on1)N1CCSCC1 | -17
Cc1nc(N2CCN(c3ccccn3)CC2)c2c(C)c(C(=O)Nc3ccccc3F)sc2n1 | -55.3
Cc1ccc(OCc2cc(C(=O)NC(C)Cc3cnccn3)no2)cc1C (stereo not drawn) | 0.149
O=C(N/N=C/c1ccncc1)C1CC1(c1ccccc1)c1ccccc1 (stereo not drawn) | -24.9
COc1ccc(CN2C(=NC(=O)CCc3ccccc3)SC3CS(=O)(=O)CC32)cc1 (stereo not drawn) | 3.85
CC(=O)N1CCN(CC(=O)Nc2ccc(C)c(F)c2)CC1.Cl | 0.314
COc1ccc(NC(=O)CSc2nnc(CNC(=O)c3ccco3)o2)cc1 | 11.8
NNC(=O)c1oc2nc(-c3ccccc3)cc(-c3ccco3)c2c1N | 0.558
N#Cc1nc(-c2ccccc2)oc1NCCCn1ccnc1 | -27.5
O=C(CCCC1=NS(=O)(=O)c2ccccc2N1)N1CCN(c2ccccc2)CC1 | -1.79
O=C(CNC(=O)c1cc2c(n(-c3ccccc3)c1=O)CCCC2=O)c1ccccc1 | -38.5
COc1ccc(OCCN2CCN(C(=O)c3ccc(OC)c(OC)c3)CC2)cc1 | -58.8
CCOC(=O)c1sc(S(C)(=O)=O)c2c1CCc1conc1-2 | 8.59
COc1cc(C(=O)OCc2cc(=O)c(O)co2)ccc1OC(F)F | -12.9
CCOC(=O)N1CCN(CC(O)COc2ccc(CC)cc2)CC1.Cl (stereo not drawn) | -31.2
COC(=O)C1=C(C)N(Cc2cccnc2)C(=O)/C1=C\c1sccc1C | -79.2
OC(CN1CCc2ccccc2C1)c1ccccc1 (stereo not drawn) | -9.09
Cc1cccc(OCC(=O)Nc2ccc(N3CCN(C(=O)c4ccccc4)CC3)cc2)c1C | 3.45
COc1ccc(C(=O)N2CCN(Cc3cc(OC)ccc3OC)CC2)cc1.O=C(O)C(=O)O | -36

Structure (SMILES) | hERG current change (%, negative = inhibition) at 10uM [%]
Cc1cc(C)cc(N(CCC(=O)Nc2nnc(C3CC3)s2)S(=O)(=O)c2ccc(Cl)cc2)c1 | 4.63
O=C(c1ccc(Cl)cc1)N1CCC(O)(CSc2ccccc2)CC1 | -38.1
CC1=C(C(=O)OCC(Br)(Br)Br)C(c2cccc([N+](=O)[O-])c2)NC(=O)N1CCCC(=O)O (stereo not drawn) | -3.03
Cc1c(C(=O)NC(C)CCc2ccccc2)cccc1[N+](=O)[O-] (stereo not drawn) | -18.2
O=[N+]([O-])c1ccc(NC2CCN(Cc3ccccc3)CC2)c([N+](=O)[O-])c1 | -85.4
Cc1nn(CCCC(=O)N2CCc3ccccc3C2)c(=O)c2cc3sccc3n12 | -75.5
COc1ccccc1NC(=S)N1C2CCC1CC(NC(=O)NC13CC4CC(CC(C4)C1)C3)C2 (stereo not drawn) | -2.49
CCOc1ccc(NC(=O)CSc2nnc(C3CC3)n2C2CC2)cc1 | -15.7
O=C(c1ccco1)n1nc(-c2ccccc2)nc1SCc1ccccc1 | 3.93
Fc1cccc(CN2CCC(Cc3ccccc3)CC2)c1 | 5.12
CC(C)(C)c1nc(SCC(=O)NCc2cccs2)c2ccccc2n1 | -0.222
CCN(CC)c1ccc(/C=C2/C(=O)ON=C2C)cc1 | -20.9
O=C(Nc1ccc2c(c1)CCC2)Nc1ccc(F)cc1F | 15.5
O=C(c1ccc(Cl)c(S(=O)(=O)N2CCCCC2)c1)N1CCCCC1 | -31.7
N#Cc1ccc(/C=N/NC(=O)c2cccc(S(=O)(=O)N3CCOCC3)c2)cc1 | 13.3
C#CCNC(=O)C1CCN(c2cc(C)nc(-c3ccccc3)n2)CC1 | -40.7
CCOc1ccc(CN2CCN(Cc3cccn3-c3cccnc3)CC2CCO)cc1 (stereo not drawn) | -84.1
CCC(C)CCN1C(N(C)C)=NC[C@@H]1Cc1ccccc1 (stereo partly drawn) | -22.5
CCOC(=O)C(=O)N/N=C/c1ccco1 | 11.3
CSc1ncccc1C(=O)Nc1ccc(S(=O)(=O)N2CCCC2)cc1 | -16.6
COc1ccc(-c2nc3ccc(C)cn3c2NCc2ccc3c(c2)OCO3)cc1 | -34.1
